hNpr1 antagonist = antagonists of human natriuretic peptide receptor Npr1 | P16066 | HEK293 hNpr1 GloSensor cGMP, ANP-stimulated luminescence | Potency, µM (doses to about 46.3 µM), most hits filed as inhibitors | actives 1.6% (n = 76,000) | AID 1347048; calls by dose curve; further: nearly all actives have a fitted effect of over 60% in size
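HEK293 cells stably expressing human Npr1 and cGMP GloSensor pGS-40F, loaded 2 h with 2% GloSensor reagent, given compound 30 min at room temperature. Luminescence read before and 20 min after 0.1 nM hNppA.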
3T3 cytotox = NIH 3T3 cell cytotoxicity | Potency, µM (doses to about 96.7 µM), actives largely listed as inhibitors | NIH 3T3 viability, CellTiter-Glo ATP luminescence, 48-72 h | AID 1345082 | actives 4.3% (n = 94,000); further: nearly all actives have a fitted effect of over 55% in size
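Cytotoxicity was measured by CellTiter-Glo ATP luminescence after 48 or 72 h compound exposure at 37 °C. Mouse NIH 3T3 fibroblasts were seeded at 400 cells/well and dosed by 23 nL pin transfer.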
Luciferase inh = inhibitors of firefly (Photinus pyralis) luciferase; P08659; AID 1347043; purified P. pyralis luciferase, luminescence, biochemical; Potency, µM (doses to about 115 µM), hits mostly inhibitors; actives 2.5% (n = 76,000); further: nearly all actives have a fitted effect of over 65% in size
Target sequence (P08659 whole entry, looked up): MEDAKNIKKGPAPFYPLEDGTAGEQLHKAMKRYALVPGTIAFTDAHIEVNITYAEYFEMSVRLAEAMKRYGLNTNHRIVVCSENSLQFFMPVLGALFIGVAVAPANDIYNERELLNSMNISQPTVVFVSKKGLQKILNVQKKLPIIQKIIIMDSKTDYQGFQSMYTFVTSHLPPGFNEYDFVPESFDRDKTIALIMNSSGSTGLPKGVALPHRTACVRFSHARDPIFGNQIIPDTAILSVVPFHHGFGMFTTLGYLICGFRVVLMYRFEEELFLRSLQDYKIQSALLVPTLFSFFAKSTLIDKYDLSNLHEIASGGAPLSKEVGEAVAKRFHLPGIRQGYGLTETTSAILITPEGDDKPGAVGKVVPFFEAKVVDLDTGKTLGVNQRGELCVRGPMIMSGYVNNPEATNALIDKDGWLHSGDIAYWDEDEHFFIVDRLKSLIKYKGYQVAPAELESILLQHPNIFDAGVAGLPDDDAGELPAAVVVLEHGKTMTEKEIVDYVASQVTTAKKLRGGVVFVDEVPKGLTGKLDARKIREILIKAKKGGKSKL
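Inhibitors were tested against purified firefly luciferase in a biochemical, low-substrate format (both substrates at 10uM) and luminescence measured with a CCD imager.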
HEK cytotox = kills HEK 293 cells. Potency, µM (highest dose often 115 µM), hits mostly inhibitors. actives 6.6% (n = 94,000). AID 1345083. HEK 293 viability, ATP luminescence (CellTiter-Glo), 48-72 h; further: nearly all actives have a fitted effect of over 60% in size
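qHTS cytotoxicity; HEK 293, 250 cells/well; compound pinned; 48 or 72 hr, 37 degree Celsius, 5% CO2, 95% humidity; CellTiter-Glo, 10 min RT; luminescence (ATP).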
GPT2 inh = blocks human glutamate pyruvate transaminase 2; Recombinant GPT2, coupled pyruvate oxidase/HRP Amplex Red fluorescence; Q8TD30; actives 0.25% (n = 100,000); Potency, µM (titrated, usually from 57.7 µM), hits mostly inhibitors; further: nearly all actives have a fitted effect of over 60% in size
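Inhibition is scored from Amplex Red fluorescence generated when pyruvate oxidase and HRP act on pyruvate released by GPT2. Reactions contain 10ng/uL enzyme, 250uM a-KG and 2mM L-alanine and run 30 min at room temperature.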
Hits are given with their value. Shown are actives, neighbours in structure and some others; about 10% of the full set was active somewhere. Unless noted, the call rests on the fitted dose curve; in most records, active means well fitted curve in the direction sought with a large enough effect; inconclusive means small, poorly fitted or top-dose-only effect, or another doubt; inactive means no such curve, though single readings can be large; an effect the other way counts as inactive or inconclusive.

What do the screens show for `CSc1ccc(-c2cccc(C(=O)NCCNC(=O)c3ccccc3C)c2)cc1`?
3T3 cytotox: inactive; HEK cytotox: 25µM; GPT2 inh: inactive

What do the screens show for `C#CCNC(=O)[C@@H]1Cc2cn(Cc3ccncc3)c3cccc(c23)[C@H](CC(C)C)N1`?
hNpr1 antagonist: inactive; 3T3 cytotox: 89µM; Luciferase inh: inactive; HEK cytotox: 45µM; GPT2 inh: inconclusive

How did Cc1ccc(C)c(C(=O)NCc2nnc3c(-c4nc(C5CC5)no4)cccn23)c1 do in these assays?
hNpr1 antagonist: inactive; 3T3 cytotox: inactive; Luciferase inh: inactive; HEK cytotox: inactive; GPT2 inh: inactive

Results for CCc1cccc2c(C(CC(=O)NCCOC)c3ccc(OC)c(OC)c3)c[nH]c12 (centres undefined) ?
hNpr1 antagonist: inactive; 3T3 cytotox: inactive; Luciferase inh: inactive; HEK cytotox: inactive; GPT2 inh: inactive

What do the screens show for `COc1c(Cl)cc2c([nH]c3cnccc32)c1NC(=O)c1cccnc1C`?
GPT2 inh: inactive

How did Oc1cc(O)cc(/C=C/c2ccc(O)c(O)c2)c1 do in these assays?
GPT2 inh: 6.3µM

Results for CC(C)NC(=O)c1cc(-c2ccc([S+](C)(=O)[O-])cc2)c2cccn2n1 ?
3T3 cytotox: inconclusive; HEK cytotox: inconclusive; GPT2 inh: inactive

What do the screens show for `O=C(NC1CCCc2c1[nH]c1ccccc21)c1ccc(Br)o1` (centres undefined)?
hNpr1 antagonist: inactive; 3T3 cytotox: inconclusive; Luciferase inh: inactive; HEK cytotox: inconclusive; GPT2 inh: inactive

What do the screens show for `Cc1ccc(C2Cn3nnc(C(=O)N4CCC(C(=O)NC(C)C)CC4)c3CO2)cc1` (centres undefined)?
hNpr1 antagonist: inactive; 3T3 cytotox: inactive; Luciferase inh: 20µM; HEK cytotox: inactive; GPT2 inh: inactive

How did Cc1ccc(CNC(=O)c2ccc(-c3ccc(N4CCSCC4)nc3)cc2)o1 do in these assays?
hNpr1 antagonist: inactive; 3T3 cytotox: inconclusive; Luciferase inh: 28.2µM; HEK cytotox: inconclusive; GPT2 inh: inactive

How did CC(C)Oc1ccc(CN2CCC(C)(c3noc(C4CCOCC4)n3)CC2)cc1 do in these assays?
hNpr1 antagonist: inactive; 3T3 cytotox: inactive; Luciferase inh: inactive; HEK cytotox: inactive; GPT2 inh: inactive

What do the screens show for `Cc1ccc(C2Cn3cnc(C(=O)N4CCC(C(=O)NCCC5=CCCCC5)CC4)c3CO2)cc1` (centres undefined)?
hNpr1 antagonist: inactive; 3T3 cytotox: inactive; Luciferase inh: 28.2µM; HEK cytotox: inactive; GPT2 inh: inactive

How did C=CCOc1c(OC)ccc2c1CN(Cc1ccccc1)C(=O)CCN2CC(O)Cc1ccccc1 (centres undefined) do in these assays?
3T3 cytotox: inconclusive; HEK cytotox: 50µM

How did O=c1cc(-c2ccncc2)oc2c(-c3ccccc3F)nccc12 do in these assays?
hNpr1 antagonist: inactive; 3T3 cytotox: inconclusive; Luciferase inh: inactive; HEK cytotox: inconclusive; GPT2 inh: inactive

What do the screens show for `COc1ccccc1C(=O)N1CCC(N2C(=O)c3c(c(C)nn3-c3ccccc3)C2C2CC2)C1` (centres undefined)?
3T3 cytotox: inconclusive; HEK cytotox: 40µM

Results for O=S(=O)(Cc1ccccc1)N1CCC(c2noc(-c3ccncc3)n2)C1 (centres undefined) ?
hNpr1 antagonist: inactive; 3T3 cytotox: inactive; Luciferase inh: inactive; HEK cytotox: inconclusive; GPT2 inh: inactive

What do the screens show for `Cn1cc(-c2cnc3[nH]cc(CC(=O)Nc4ccc(N5CCOCC5)cc4)c3c2)cn1`?
hNpr1 antagonist: inactive; 3T3 cytotox: inactive; Luciferase inh: inactive; HEK cytotox: inconclusive; GPT2 inh: inactive

How did COc1ccc(CCc2nc(C3CC(=O)N(c4ccc(Cl)cc4)C3)no2)cc1 (centres undefined) do in these assays?
hNpr1 antagonist: inactive; 3T3 cytotox: inconclusive; Luciferase inh: inactive; HEK cytotox: inconclusive; GPT2 inh: inactive

What do the screens show for `Cc1nn(C)c(COc2ccc(N3CCN(S(=O)(=O)N(C)C)CC3)cc2)c1-c1cccc2c(CCCOc3cccc4ccccc34)c(C(=O)O)n(CCN3CCOCC3)c12`?
GPT2 inh: inactive

What do the screens show for `COc1ccc(Nc2ccnc(N3CCN(C(=O)Cc4ccc(F)cc4)CC3)n2)cc1`?
3T3 cytotox: 25µM; HEK cytotox: 11µM; GPT2 inh: inactive

Results for C#CCNC(=O)C1CCCCN1Cc1ccc(-c2cccs2)cc1 (centres undefined) ?
3T3 cytotox: inconclusive; HEK cytotox: inconclusive; GPT2 inh: inactive

How did COc1cccc(-c2ccc(C(=O)N3CCC(NC(=O)Nc4ccc(Cl)cc4)CC3)cc2)c1 do in these assays?
3T3 cytotox: 28µM; HEK cytotox: 10µM; GPT2 inh: inactive

What do the screens show for `O=C(C1CCN([S+](=O)([O-])c2cccs2)CC1)N1CCC(N2CCOC2=O)CC1`?
3T3 cytotox: inactive; HEK cytotox: inactive; GPT2 inh: inactive

What do the screens show for `O=C1NC(=NC2CCCCC2)C2(CCCN(CC3CCCCC3)C2)N1c1cc(F)cc(F)c1` (centres undefined)?
3T3 cytotox: 28µM; HEK cytotox: inconclusive; GPT2 inh: inactive

How did CN1c2cc(C(=O)Nc3ccc(C(N)=O)cc3)ccc2C(=O)N2CCCCCC21 (centres undefined) do in these assays?
hNpr1 antagonist: inactive; 3T3 cytotox: inconclusive; Luciferase inh: inactive; HEK cytotox: inconclusive; GPT2 inh: inactive

How did O=C(NCCc1noc(-c2ccccc2)n1)C1NCCc2[nH]cnc21 (centres undefined) do in these assays?
hNpr1 antagonist: inactive; 3T3 cytotox: inactive; Luciferase inh: inactive; HEK cytotox: inactive; GPT2 inh: inactive

How did Cc1nn(-c2ccccc2)c2c1C(C(C)C)N(C1CCN(C(=O)c3ccc(F)cc3)C1)C2=O (centres undefined) do in these assays?
3T3 cytotox: inconclusive; HEK cytotox: 45µM

Results for COc1ccc(CC(=O)NC2CCCN(Cc3ccc(-c4cccc(OC)c4)cc3)C2)cc1 (centres undefined) ?
3T3 cytotox: 35µM; HEK cytotox: 25µM

What do the screens show for `CS(=O)(=O)c1ccc(CN2C[C@H](O)C[C@H]2c2nc(-c3ccc(F)cc3)no2)cc1`?
hNpr1 antagonist: inactive; 3T3 cytotox: inactive; Luciferase inh: 45µM; HEK cytotox: inactive; GPT2 inh: inactive

What do the screens show for `COCCNC(=O)c1ccc(CC2CCN(C(=O)CCc3ccc(OC)cc3)CC2)cc1`?
hNpr1 antagonist: inactive; 3T3 cytotox: inactive; Luciferase inh: inactive; HEK cytotox: inconclusive; GPT2 inh: inactive

How did O=C(c1ccccc1)N1Cc2[nH]cnc2C[C@H]1c1nc(-c2ccncc2)no1 do in these assays?
hNpr1 antagonist: inactive; 3T3 cytotox: inactive; Luciferase inh: inactive; HEK cytotox: inactive; GPT2 inh: inactive

Screening data as filed in PubChem BioAssay.
